Compound activity (PubChem BioAssay)
Shown is part of a subset that was picked to be rich in hits.
BJeLR viab HTS: BJeLR cell viability reduction | 0.64% of 30,000 active | viability loss activity score, % (concentration not given with the values) | BJeLR fibroblasts viability, CellTiterGlo ATP luminescence, 48 h; HRASV12, hTERT and SV40 LT/ST transformed; in the data active = viability loss activity score above about 50%;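 note: higher score means fewer live cells and less ATP luminescence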
Hedgehog inh: blocks Sonic Hedgehog signaling. 2.1% of 22,000 active. Shh-LIGHT2 Gli-luciferase reporter, 30 h. inhibition, % (concentration not given with the values). AID 2313;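 active = mean inhibition across valid replicates above about 65%, limit read from the data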;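 note: pathway switched on by Shh-conditioned medium diluted 1 in 25 in low serum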
* hit, by the source's call; nt = no result shown.

SMILES	BJeLR viab HTS	Hedgehog inh
COc1cc2c3c(c1OC)-c1c(ccc(O)c1O)CC3N(C)CC2 (stereo not given)	2.4	-9.5
C[C@@]12C[C@@H](c3ccoc3)OC(=O)C1CC[C@]1(C)[C@H]2[C@H]2C=C[C@]1(O)C(=O)O2 (stereo not given in full)	0.7	-15.9
CC1(C)CC(=O)C2=C(C1)OC(N)=C(C(=O)OC(C)(C)C)C21C(=O)Nc2ccccc21 (stereo not given)	0.8	-32.2
CN1C(=O)NC(=O)/C(=C\C=C\c2ccco2)C1=O	-2.7	nt
CO[C@H]1[C@@H](O)[C@@H](C)O[C@@H](O[C@@H]2C=C3C(OC(C)=O)CC4(O)C(CC[C@]5(C)[C@@H](C6=CC(=O)OC6)CC[C@]45O)[C@@]3(C)CC2)[C@@H]1O (stereo not given in full)	114.9*	-1.9
Cc1cc(OCc2c(F)cccc2Cl)c2c3c(c(=O)oc2c1)CCCC3	-1.1	nt
CC[C@H]1CN2CCc3cc(OC)c(OC)cc3[C@@H]2C[C@@H]1C[C@H]1NCCc2cc(O)c(OC)cc21	93.6*	85.9*
CCN1C[C@]2(COC)CC[C@H](O)[C@]34C1[C@H](C[C@H]23)[C@@]1(O)C[C@H](OC)[C@H]2C[C@@H]4[C@@H]1[C@H]2OC(C)=O	0.0	-47.2
COc1cc2c(cc1OC)-c1c(OC)c(OC)c(N)c3c1[C@H](C2)N(C)CC3	3.3	nt
CCCCCc1cc(OC)c(CC=C(C)C)c(O)c1C(=O)O	nt	-16.7
CCC(C)[C@H]1C(=O)O[C@H](C(C)C)C(=O)N(C)[C@@H](C(C)CC)C(=O)O[C@H](C(C)C)C(=O)N(C)[C@@H](C(C)CC)C(=O)O[C@H](C(C)C)C(=O)N1C (stereo not given in full)	90.5*	103.9*
CCN(CC)c1nc2ccccc2c(=O)n1-c1ccccc1	-4.4	nt
CC12CC[C@H]3C(CCC4(O)CC(O)CCC34O)C1(O)CCC2C1=CC(=O)OC1 (stereo not given in full)	3.4	-44.6
CCc1cccc(C)c1N(C(=O)CCl)C(C)COC (stereo not given)	-1.6	-60.5
C[C@]12CC[C@H](O)C[C@H]1CC[C@@H]1[C@@H]2CC[C@]2(C)[C@@H](C3=CC(=O)OC3)CC[C@]12O	90.7*	-19.6
CO/C1=C/C(C)=C/[C@@H](C)[C@@H](O)[C@@H](C)C/C(C)=C/C=C\[C@H](OC)[C@@H]([C@@H](C)[C@@H](O)[C@H](C)[C@@]2(O)C[C@@H](O)[C@H](C)[C@@H](C(C)C)O2)OC1=O	52.1*	97.3*
CC(=O)NC1C(OC2OC(CC(O)C3OC(n4ccc(=O)[nH]c4=O)C(O)C3O)C(O)C(O)C2NC(=O)/C=C/CCCCCCCCCC(C)C)OC(CO)C(O)C1O (stereo not given)	9.7	107.9*
CN(C)C(=O)Oc1cccc(N)c1	0.2	nt
CC(=O)O[C@H]1CC[C@]2(C=O)[C@H]3CC[C@]4(C)[C@@H](C5=CC(=O)OC5)CC[C@]4(O)[C@@H]3CC[C@]2(O)C1	111.0*	3.9
C[C@]12CC[C@H](O)C[C@H]1CC[C@@H]1[C@@H]2C[C@@H](O)[C@]2(C)[C@@H](C3=CC(=O)OC3)CC[C@]12O	83.2*	-47.0
COC1CC(OC2CCC3(C)C(CCC4(O)C3CC(OC(=O)c3ccccc3)C3(C)C(O)(C(C)=O)CCC43O)C2)OC(C)C1OC1CC(OC)C(OC2OC(C)C(O)C(OC)C2O)C(C)O1 (stereo not given)	-7.3	-2.2
C[C@H]1O[C@@H](O[C@H]2[C@@H](O)C[C@H](O[C@H]3[C@@H](O)C[C@H](O[C@H]4CC[C@]5(C)C6CC[C@]7(C)[C@@H](C8=CC(=O)OC8)CC[C@]7(O)C6CC[C@@H]5C4)O[C@@H]3C)O[C@@H]2C)C[C@H](O)[C@@H]1O (stereo not given in full)	112.9*	-14.8
CC(C)[C@]12O[C@H]1[C@@H]1O[C@]13[C@]1(O[C@H]1C[C@H]1C4=C(CC[C@@]13C)C(=O)OC4)[C@@H]2O	90.1*	28.9
OCC1OC(n2cnc3cc(Cl)c(Cl)cc32)[C@@H](O)[C@H]1O (stereo not given in full)	4.8	55.7
CN(C)c1ccc(/C=C/C=C2/C(=O)NC(=O)N(c3ccccc3)C2=O)cc1	60.0*	nt
SMILES	BJeLR viab HTS	Hedgehog inh
Fc1ccc(Sc2c(F)c(F)nc(N3CCNCC3)c2F)cc1	0.1	nt
CCOc1cc(CN2CCN(C(=O)COc3ccc(C)cc3)CC2)ccc1OC	-2.8	7.6
CC(CCc1ccc(O)cc1)O[C@@H]1O[C@H](CO[C@H]2OC[C@](O)(CO)[C@H]2O)[C@@H](O)[C@H](O)[C@H]1O (stereo not given in full)	-8.3	-4.9
COC(=O)C1=CO[C@H](C)[C@@H]2CN3CCC4(C(=O)Nc5ccccc54)C3C[C@H]12 (stereo not given in full)	-3.3	nt
C=C(C)[C@@H]1[C@H]2OC(=O)[C@@H]1[C@]1(O)C[C@H]3O[C@]34C(=O)O[C@H]2[C@]14C	1.3	-52.0
CCNCC(O)c1cccc(OC(=O)c2ccccc2C)c1 (stereo not given)	-6.7	nt
COC(=O)[C@@]12C(=O)C(C)C(=O)[C@]1(C)C(C)=C[C@H]1[C@]3(C=O)CC[C@H](OC(C)=O)C(C)(C)[C@H]3CC[C@@]12C (stereo not given in full)	nt	25.4
COc1ccc(CN2CCN(Cc3ccccc3C)CC2)cc1	-1.7	nt
CC1=C2C[C@H]3[C@@H](CC=C4C[C@@H](O)CC[C@@]43C)[C@@H]2CC[C@]12O[C@@H]1C[C@H](C)CN[C@H]1[C@H]2C	4.6	88.9*
CC(=O)OC1CCC2(C)C(CC[C@@H]3[C@@H]2CCC2(C)C(C4=CC(=O)OC4)CCC32O)C1 (stereo not given in full)	88.8*	-4.6
CC(=O)OCC(=O)[C@H]1CC[C@H]2[C@@H]3CC[C@H]4C[C@H](O)CC[C@]4(C)[C@H]3C(=O)C[C@]12C	-4.2	-54.4
CN1CCC2=C[C@H](O)[C@H]3OC(=O)c4cc5c(cc4[C@H]3[C@@H]21)OCO5	-9.5	-5.1
CN1Cc2c(ccc3c2OCO3)[C@@H]2[C@H]1c1cc3c(cc1C[C@@H]2O)OCO3	41.1	-7.5
Oc1ccc2c3c1OC1[C@@H](O)CC[C@@]4(O)[C@@H](C2)N(CC2CCC2)CC[C@]314 (stereo not given in full)	15.7	-0.9
C[C@@H]1C(=O)O[C@H]2[C@H]1CC[C@@]1(C)C=CC(=O)[C@@]3(C)O[C@@]213	7.0	17.6
Cc1ccc(CN(C)C)c(OC(=O)N(C)C)c1	0.7	nt
CO[C@H]1[C@@H](O)[C@@H](C)O[C@@H](OC2CCC3(C)C(CC[C@@H]4[C@@H]3CCC3(C)C(C5=CC(=O)OC5)C(O)CC43O)C2)[C@@H]1O (stereo not given in full)	110.7*	-10.0
CCOC(=O)c1cc(C(C)(C)C)nc(OC(=O)N(C)C)c1C#N	0.0	27.0
c1ccc(C2N3CCCN2CC3)cc1 (stereo not given)	-4.8	nt
COC1CC(O[C@H]2CC[C@@]3(C)C(CCC4C3CC[C@]3(C)C(C5=CC(=O)OC5)CCC43O)C2)OC(C)C1OC1OC(COC2OC(CO)C(O)C(O)C2O)C(O)C(O)C1O (stereo not given in full)	93.5*	-0.4
CC1(C)C(C(=O)Nc2ccccc2C#N)C1(C)C	-4.8	-37.2
Cc1cc(Br)c(NC(=O)C2C(C)(C)C2(C)C)c(Br)c1	-2.1	64.6*
